Test results taken from PubChem BioAssay AID485346 (Sanford-Burnham Center for Chemical Genomics, 2010).
Among all 330,000 compounds or so, about 10,000 (3%) were called active.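 The calls were made as follows: active = inhibition of at least 50% at 8 µM in the primary screen; inactive = the rest.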 The list comes from a sample in which actives are over-represented; it also holds similar structures and randomly drawn compounds.

Each compound was assayed against Protein Mdm4 (Homo sapiens) + E3 ubiquitin-protein ligase Mdm2 (Homo sapiens) (UniProt O15151+Q00987) (assay: inhibitors of human Mdm2-MdmX association, primary screen, cell-based, luminescence, split luciferase, SaOS-2, uHTS (AID 485346)). Conditions: SaOS-2 split-luciferase Mdm2/MdmX complementation, at 8 µM, hits give high values.
Chain of Protein Mdm4 (Homo sapiens) + E3 ubiquitin-protein ligase Mdm2 (Homo sapiens) (O15151 whole entry, looked up): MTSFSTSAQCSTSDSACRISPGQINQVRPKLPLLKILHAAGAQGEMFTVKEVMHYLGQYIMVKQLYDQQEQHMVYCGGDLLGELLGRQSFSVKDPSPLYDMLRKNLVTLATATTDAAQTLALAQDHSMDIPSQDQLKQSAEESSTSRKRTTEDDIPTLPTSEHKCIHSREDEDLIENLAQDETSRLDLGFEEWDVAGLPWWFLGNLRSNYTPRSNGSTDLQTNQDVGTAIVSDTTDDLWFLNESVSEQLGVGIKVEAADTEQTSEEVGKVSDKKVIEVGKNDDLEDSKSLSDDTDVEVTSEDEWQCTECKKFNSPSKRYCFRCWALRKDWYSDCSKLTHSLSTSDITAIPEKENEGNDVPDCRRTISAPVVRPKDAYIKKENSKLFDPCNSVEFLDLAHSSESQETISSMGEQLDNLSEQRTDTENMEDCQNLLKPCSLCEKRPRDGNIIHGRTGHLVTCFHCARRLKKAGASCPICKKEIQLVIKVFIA
Chain of Protein Mdm4 (Homo sapiens) + E3 ubiquitin-protein ligase Mdm2 (Homo sapiens) (Q00987 whole entry, looked up): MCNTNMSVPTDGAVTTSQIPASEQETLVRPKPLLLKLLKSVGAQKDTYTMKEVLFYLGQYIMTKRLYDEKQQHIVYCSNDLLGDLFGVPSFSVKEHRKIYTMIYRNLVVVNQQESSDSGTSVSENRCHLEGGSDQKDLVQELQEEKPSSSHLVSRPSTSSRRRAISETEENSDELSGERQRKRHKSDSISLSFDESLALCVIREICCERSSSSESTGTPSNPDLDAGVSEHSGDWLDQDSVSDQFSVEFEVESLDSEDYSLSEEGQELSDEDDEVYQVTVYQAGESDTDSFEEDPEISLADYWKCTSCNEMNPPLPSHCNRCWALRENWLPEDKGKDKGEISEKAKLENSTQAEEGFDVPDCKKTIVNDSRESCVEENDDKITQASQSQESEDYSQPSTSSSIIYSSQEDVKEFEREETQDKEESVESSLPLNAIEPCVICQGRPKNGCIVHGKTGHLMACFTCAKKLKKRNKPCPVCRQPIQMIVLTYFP

| SMILES | inhibition |
| --- | --- |
| Cc1cn(COC/C=C/c2ccccc2)c(=O)[nH]c1=O | 7.02% (inactive) |
| COc1ccc2c(c1)C(=C(C#N)C#N)C(=O)N2CCc1ccccc1 | 8.08% (inactive) |
| Cc1cccc(NC(=S)NCCN(C2CCCCC2)C2CCCC2)c1 | 44.3% (inactive) |
| OCCCNC(c1ccccc1)c1ccc(O)cc1 (stereo unspecified) | 4.25% (inactive) |
| COc1ccc(N2CCN(C(CNS(=O)(=O)c3ccc(C)cc3)c3ccccc3)CC2)cc1 (stereo unspecified) | 10.9% (inactive) |
| CCOCCCNC(=O)C1(O)c2cc(Br)ccc2NC(=O)N1c1ccc(C)c(C)c1 (stereo unspecified) | 18.7% (inactive) |
| CCOc1ccc(C2c3[nH]c4ccccc4c3CCN2Cc2cccn2-c2ncccn2)cc1 (stereo unspecified) | 76.2% (active) |
| CCc1ccc(OCC(O)CN2CCN(CCO)CC2)cc1 (stereo unspecified) | 19.2% (inactive) |
| CCOC(=O)N1CCN(C(=O)c2ccc3c(c2)N(Cc2ccc(C)cc2)CCS3)CC1 | 6.09% (inactive) |
| CC(C)(C)N1C(=O)[C@H]2[C@@H](c3ccc(Br)cc3)N3C(=O)N(c4cccc(Cl)c4)C(=O)[C@@]3(C)[C@H]2C1=O | 10.7% (inactive) |
| CC(C)(C)C(=O)NC1CC2CCCC(C1)N2C(=O)Nc1ccccc1F (stereo unspecified) | -1.01% (inactive) |
| CCN(CC)S(=O)(=O)c1ccc(-c2cn3ccc(C)cc3n2)cc1 | -58.3% (inactive) |
| CS(=O)(=O)c1ccc(-c2nnn(CC(=O)Nc3ccc4c(c3)OCCO4)n2)cc1 | 86.1% (active) |
| C=C(C)C(=O)Nc1cccc(C(C)=O)c1 | 20.2% (inactive) |
| O=C(CN1CCN(C2CCCCC2)CC1)Nc1ccccc1N1CCCCC1 | 20% (inactive) |
| O/N=C(\C[n+]1ccccc1)c1ccc(Br)cc1 | 17% (inactive) |
| COc1ccc(OCC(=O)Nc2ccc(NC(=O)c3ccco3)c(C)c2)cc1 | -0.739% (inactive) |
| Cn1c(N)c(C(=O)COC(=O)/C=C/c2cccc(C(F)(F)F)c2)c(=O)n(C)c1=O | 21.9% (inactive) |
| CCOc1ccccc1NS(=O)(=O)c1cc2c3c(c1)C(C)C(=O)N3CCC2 (stereo unspecified) | 14.9% (inactive) |
| COc1ccc(Nc2oc(-c3ccccc3Cl)nc2C#N)cc1 | 59.3% (active) |
| CCN1C[C@@H]2[C@@H]3C(=O)N(Cc4ccccc4)C(=O)[C@@H]3[C@](Cc3ccccc3)(C(=O)OC)N2C1=NC1CCCCC1 | 44.3% (inactive) |
| COc1ccc(S(=O)(=O)N2CCN(CC(=O)NCC3(N4CCOCC4)CCCCC3)CC2)cc1 | -0.077% (inactive) |
| COc1ccc(CNC(=O)C[C@H]2C[C@H](C(=O)N3CCOCC3)[C@@]3(C)c4[nH]c5cc(CCC(=O)N(C)C)ccc5c4CCN3C2=O)cc1OC | 49.5% (inactive) |
| CC(=O)Nc1ccc(NS(=O)(=O)c2ccc3c(c2)NC(=O)CC(=O)N3)cc1 | 9.58% (inactive) |
| NC(=O)c1nsc(C(=O)N(CC(=O)NCc2ccc(F)cc2)Cc2ccco2)c1N | 9.54% (inactive) |
| CN(C)c1ccc(-n2cccc2/C=C2/SC(=Nc3ccc(F)cc3)NC2=O)cc1 | 53.3% (active) |
